Where “and” joins values, the source holds several entries; their conditions need not be identical. Equal values may be shown once. Records with an inconclusive call do not appear. A call without a number means that no potency is given here. Calls of active or inactive are those of the source. Calls come from the whole dose curve; as a rule, active = well fitted inhibition curve with a large enough effect; inconclusive = small, poorly fitted or top-dose-only effect; inactive = flat fitted curve, though single readings scatter.
Target: Galactokinase (Homo sapiens) (UniProt P51570)
Experiment: qHTS for Inhibitors of Human Galactokinase (GALK): Confirmation Assay for SAR round 4
Details: recombinant GALK, ADP-Glo luminescence, 1 h; series mostly up to 57.5 µM
Description: Inherited deficiency of galactose-1-phosphate uridyltransferase (GALT) can result in a potentially lethal disorder called Classic Galactosemia (OMIM 230400). Several lines of evidence indicate that an elevated level of galactose-1-phosphate (gal-1-p), the product of galactokinase (GALK), is a major, if not sole, pathogenic mechanism in patients with classic galactosemia. Therefore, finding inhibitors of GALK is a potential novel therapy for this inherent metabolic disease and is the long term goal of this project. Active compounds observed in the qHTS GALK assay (AID: 1868) were cherry picked and re-screened for validation. GALK (provided by Kent Lai) was assayed using ATP and D-(+)-Galactose (Sigma-Aldrich cat# G0750) as substrates. Promega ADP-Glo technology was used to detect the ADP product formed after the kinase reaction. Kinase reactions with and without GALK were used as negative and positive controls together with Protein Tyrosine Phosphatase CD45 inhibitor (EMD Bioscience cat# 540215) which is shown to inhibit GALK activity. Decrease in activity corresponds to inhibition of the enzyme, the desired outcome for this assay. NIH Molecular Libraries Probe Production Network [MLPCN] NIH Chemical Genomics Center [NCGC] Grant: R03 MH085689-01 PI Name: Kent Lai, University of Utah
Two uL/well of ATP-buffer solution (35 uM ATP, 20mM HEPES pH8.0, 5 mM MgCl2, 60 mM NaCl, 1 mM DTT, 0.01% BSA final concentration) was dispensed into 1536-well, assay plates (Greiner, solid white medium-binding plates) with Aurora Discovery BioRAPTR Flying Reagent Dispenser (FRD; Beckton-Dickenson). Compound and control solution (23 nL) was transferred to the assay plate using the Kalypsys 1536-pin tool apparatus. Half uL/well GALK-galactose solution (5 nM GALK, 100 uM galactose, 20 mM HEPES pH8.0, 5 mM MgCl2, 60 mM NaCl, 1 mM DTT, 0.01% BSA final concentration) was then added using the FRD yielding a total kinase reaction volume of 2.5 uL/ well. After 1 hour of room temperature incubation, 2.5 uL ADP-Glo reagent A was added and incubated for 15 min. Five micorliter of ADP-Glo reagent B was then added per well and incubated for additional 15 min at room temperature. Luminescence was detected with the ViewLux plate reader (Perkin Elmer, Waltham, MA) using a 1 sec exposure time and 2x binning.

Chain of Galactokinase (Homo sapiens) (P51570 whole entry, looked up): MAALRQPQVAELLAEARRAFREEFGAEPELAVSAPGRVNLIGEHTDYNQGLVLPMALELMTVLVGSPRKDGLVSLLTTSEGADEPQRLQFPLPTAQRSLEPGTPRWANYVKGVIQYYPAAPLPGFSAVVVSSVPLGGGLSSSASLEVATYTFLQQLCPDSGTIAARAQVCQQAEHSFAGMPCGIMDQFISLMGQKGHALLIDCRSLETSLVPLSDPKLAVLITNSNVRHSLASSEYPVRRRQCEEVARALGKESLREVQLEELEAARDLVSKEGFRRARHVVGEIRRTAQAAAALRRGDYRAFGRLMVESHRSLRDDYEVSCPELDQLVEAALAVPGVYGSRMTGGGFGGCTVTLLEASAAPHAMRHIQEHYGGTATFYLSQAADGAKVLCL

Row | SMILES | Potency
1 | O=C1CCCC2=C1C(c1ccncc1Cl)N=C(Nc1nc3ccccc3o1)N2 (stereo not given) | 10.9 µM (active)
2 | O=C1CCCC2=C1C(c1ccccc1Br)N=C(Nc1nc3ccccc3o1)N2 (stereo not given) | 4.32 µM (active)
3 | CC1=C(C(=O)Nc2nc3ccccc3s2)C2(CCCC2)N=C(Nc2nc3ccccc3o2)N1 | inactive
4 | O=C1CCCC2=C1C(c1ccccc1I)N=C(Nc1nc3ccccc3o1)N2 (stereo not given) | 3.06 µM (active)
5 | CC1=C(C(=O)Nc2nc3ccccc3s2)C(c2nn(C)cc2Cl)N=C(Nc2nc3ccccc3o2)N1 (stereo not given) | inactive
6 | CC1=C(C(=O)Nc2nc3ccccc3s2)C(c2[nH]ncc2Cl)N=C(Nc2nc3ccccc3o2)N1 (stereo not given) | inactive
7 | CC1=C(C(=O)Nc2noc3ccccc23)C(c2nn(C)cc2Cl)N=C(Nc2nc3ccccc3o2)N1 (stereo not given) | inactive
8 | CC1=C(C(=O)Nc2ccon2)C(c2ccccc2Br)N=C(Nc2nc3ccccc3o2)N1 (stereo not given) | 7.69 µM (active)
9 | O=C1C2=C(CN1c1ccccc1)NC(Nc1nc3ccccc3o1)=NC2c1ccccc1Cl (stereo not given) | inactive
10 | CC1=C(C(=O)Nc2ccon2)C2(CCCC2)N=C(Nc2nc3ccccc3o2)N1 | 7.69 µM (active)
11 | O=C1C2=C(CN1Cc1ccccc1)NC(Nc1nc3ccccc3o1)=NC2c1ccccc1Cl (stereo not given) | inactive
12 | CC1=C(C(=O)NC2CCCC2)C(c2[nH]ncc2Cl)N=C(Nc2nc3ccccc3o2)N1 (stereo not given) | inactive
13 | O=C1CCCC2=C1C(c1[nH]ncc1Br)N=C(Nc1nc3ccccc3o1)N2 (stereo not given) | 15.3 µM (active)
14 | CC1=C(C(=O)Nc2nncs2)C(c2[nH]ncc2Cl)N=C(Nc2nc3ccccc3o2)N1 (stereo not given) | 7.69 µM (active)
15 | CC1=C(C(=O)Nc2noc3ccccc23)C2(CCCC2)N=C(Nc2nc3ccccc3o2)N1 | inactive
16 | O=C1CCCC2=C1C(c1ccccc1Cl)N=C(Nc1nc3ccccc3o1)N2 (stereo not given) | 13.7 µM (active)
17 | CC1=C(C(=O)Nc2ccc(Cl)cc2)C(c2ccccc2Br)N=C(Nc2nc3ccccc3o2)N1 (stereo not given) | inactive
18 | O=C1CCCC2=C1C(c1[nH]ncc1Cl)N=C(Nc1nc3ccccc3o1)N2 (stereo not given) | 5.44 µM (active) and 6.85 µM (active)
19 | CNC(=O)C1=C(C)NC(Nc2nc3ccccc3o2)=NC12CCCC2 | inactive
20 | CC(C)CN1CC2=C(C1=O)C(c1ccccc1Cl)N=C(Nc1nc3ccccc3o1)N2 (stereo not given) | inactive

Source: PubChem BioAssay AID743373 (National Center for Advancing Translational Sciences (NCATS), 2014)
